Inconclusive results are not listed. Calls of active or inactive are those of the source. Rule for the calls, unless noted: active = hit-call score of the fitted dose curve at least 0.9, where 1 is the maximum; inconclusive = response in the unintended direction; inactive = score below 0.9.
Columns and labels:
[1] = molecular target: Mitogen-activated protein kinase 3 (Homo sapiens) (UniProt P27361); assay: NVS_ENZ_hMAPK3: NovaScreen (NVS) Enzymatic Assay for human Mitogen-Activated Protein Kinase 3 (MAPK 3) (AID 2283177)
Sequence of Mitogen-activated protein kinase 3 (Homo sapiens) (P27361 whole entry, looked up): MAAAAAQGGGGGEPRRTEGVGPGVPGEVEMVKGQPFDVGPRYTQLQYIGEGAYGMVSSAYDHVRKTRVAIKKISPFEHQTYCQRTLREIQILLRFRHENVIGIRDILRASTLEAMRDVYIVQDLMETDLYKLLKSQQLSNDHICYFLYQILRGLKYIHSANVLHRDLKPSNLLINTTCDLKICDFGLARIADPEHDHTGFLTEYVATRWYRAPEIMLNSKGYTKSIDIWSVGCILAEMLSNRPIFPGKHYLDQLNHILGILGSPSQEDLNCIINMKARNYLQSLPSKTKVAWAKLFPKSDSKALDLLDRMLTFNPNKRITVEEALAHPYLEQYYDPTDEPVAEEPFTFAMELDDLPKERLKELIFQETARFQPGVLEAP
Method in brief: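 Cell-free enzymatic assay with recombinant protein and specific substrate; fluorescence and electrophoretic mobility shift read-out 1 h after dosing. Primary screen duplicate at 25 uM; actives then run in concentration-response up to 50 uM, loss of signal versus DMSO.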

[2] = molecular target: human Mitogen- and Stress-activated Protein Kinase-1 (Msk1), RPS6KA5 (gene 9252) (UniProt O75582); assay: NVS_ENZ_hMsk1: NovaScreen (NVS) Enzymatic Assay for human Mitogen- and Stress-activated Protein Kinase-1 (Msk1) (AID 2283187)
Method in brief: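 Recombinant kinase with fluorescent substrate; product separated by electrophoretic mobility shift, read 1 h after dosing. Screened in duplicate at 25 uM; hits (e.g. ≥30% inhibition) tested in concentration–response up to 50 uM. DMSO baseline.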

[3] = molecular target: human Phosphodiesterase 4A1 (PDE4A1), PDE4A (gene 5141) (UniProt P27815); assay: NVS_ENZ_hPDE4A1: NovaScreen (NVS) Enzymatic Assay for human Phosphodiesterase 4A1 (PDE4A1) (AID 2283191)
Sequence of human Phosphodiesterase 4A1 (PDE4A1), PDE4A (gene 5141) (P27815 whole entry, looked up): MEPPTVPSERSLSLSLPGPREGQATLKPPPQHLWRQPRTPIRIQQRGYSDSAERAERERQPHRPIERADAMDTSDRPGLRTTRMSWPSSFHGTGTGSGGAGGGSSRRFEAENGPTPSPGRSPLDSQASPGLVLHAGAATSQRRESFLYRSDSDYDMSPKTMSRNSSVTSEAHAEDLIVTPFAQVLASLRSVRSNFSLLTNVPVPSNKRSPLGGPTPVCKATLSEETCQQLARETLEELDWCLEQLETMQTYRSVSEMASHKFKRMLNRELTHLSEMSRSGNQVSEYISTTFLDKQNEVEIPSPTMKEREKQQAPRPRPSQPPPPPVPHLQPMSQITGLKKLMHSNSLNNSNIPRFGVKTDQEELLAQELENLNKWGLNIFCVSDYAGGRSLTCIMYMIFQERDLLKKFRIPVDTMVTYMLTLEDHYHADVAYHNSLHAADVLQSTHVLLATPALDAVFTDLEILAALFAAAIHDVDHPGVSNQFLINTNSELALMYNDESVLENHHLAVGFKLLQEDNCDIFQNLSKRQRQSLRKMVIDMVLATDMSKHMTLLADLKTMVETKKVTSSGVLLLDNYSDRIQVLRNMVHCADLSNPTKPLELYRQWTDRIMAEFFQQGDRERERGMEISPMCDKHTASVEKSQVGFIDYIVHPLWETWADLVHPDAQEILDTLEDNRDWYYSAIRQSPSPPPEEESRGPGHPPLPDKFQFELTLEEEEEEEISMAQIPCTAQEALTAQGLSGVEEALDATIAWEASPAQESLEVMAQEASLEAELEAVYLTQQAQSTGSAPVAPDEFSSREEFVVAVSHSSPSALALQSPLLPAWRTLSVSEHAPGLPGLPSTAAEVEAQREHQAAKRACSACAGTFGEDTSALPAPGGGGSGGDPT
Method in brief: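 Cell-free recombinant human PDE4A1 with fluorescent substrate; product separated by electrophoretic mobility shift, 1 h. Screened at 25 uM, then up to 50 uM in concentration-response; loss of signal fitted against DMSO.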

[4] = molecular target: human Phosphodiesterase 5 (PDE5), PDE5A (gene 8654) (UniProt O76074); assay: NVS_ENZ_hPDE5: NovaScreen (NVS) Enzymatic Assay for human Phosphodiesterase 5 (PDE5) (AID 2283194)
Method in brief: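 Recombinant human PDE5 with specific substrate, read 1 h after dosing by fluorescence with electrophoretic mobility-shift separation of substrate and product. Initial single-concentration duplicate screen at 25 uM, actives followed in concentration series; loss of activity versus DMSO.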

[5] = molecular target: Tyrosine-protein phosphatase non-receptor type 14 (Homo sapiens) (UniProt Q15678); assay: NVS_ENZ_hPTPN14: NovaScreen (NVS) Enzymatic Assay for human Protein Tyrosine Phosphatase Non-receptor Type 14 (PTPN14) (AID 2283206)
Method in brief: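 Cell-free recombinant human PTPN14 with fluorescent substrate, read 0.5 h after dosing by fluorescence and electrophoretic mobility shift separating substrate from product. Primary screen at 25 uM in duplicate; hits run to 50 uM maximum; loss of signal versus DMSO.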

[6] = molecular target: human Protein Tyrosine Phosphatase Receptor Type M (PTPRM), PTPRM (gene 5797) (UniProt P28827); assay: NVS_ENZ_hPTPRM: NovaScreen (NVS) Enzymatic Assay for human Protein Tyrosine Phosphatase Receptor Type M (PTPRM) (AID 2283215)
Method in brief: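 Cell-free recombinant PTPRM with fluorogenic substrate; product separated from substrate by electrophoretic mobility shift and read by fluorescence, 1.33 h after dosing. Primary screen single concentration (25 uM) in duplicate; actives retested in concentration series; loss of signal versus DMSO.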

[7] = molecular target: human SRC Proto-Oncogene, Non-receptor Tyrosine Kinase (SRC), SRC (gene 6714) (UniProt P12931); assay: NVS_ENZ_hSRC: NovaScreen (NVS) Enzymatic Assay for human SRC Proto-Oncogene, Non-receptor Tyrosine Kinase (SRC) (AID 2283223)
Sequence of human SRC Proto-Oncogene, Non-receptor Tyrosine Kinase (SRC), SRC (gene 6714) (P12931 whole entry, looked up): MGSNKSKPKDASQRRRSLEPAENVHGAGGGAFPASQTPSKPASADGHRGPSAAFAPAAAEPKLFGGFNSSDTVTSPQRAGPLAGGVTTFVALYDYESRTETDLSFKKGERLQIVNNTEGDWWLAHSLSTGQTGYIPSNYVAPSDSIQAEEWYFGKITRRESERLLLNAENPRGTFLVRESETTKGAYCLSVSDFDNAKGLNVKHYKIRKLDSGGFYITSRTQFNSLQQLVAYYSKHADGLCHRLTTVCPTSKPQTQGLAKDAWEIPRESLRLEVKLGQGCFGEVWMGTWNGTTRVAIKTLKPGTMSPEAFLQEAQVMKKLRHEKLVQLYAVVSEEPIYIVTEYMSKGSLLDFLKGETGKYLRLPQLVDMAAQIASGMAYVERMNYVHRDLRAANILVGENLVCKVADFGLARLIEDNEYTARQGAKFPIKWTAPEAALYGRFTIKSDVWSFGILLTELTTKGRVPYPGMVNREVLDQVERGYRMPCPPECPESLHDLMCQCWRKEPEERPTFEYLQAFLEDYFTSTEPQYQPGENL
Method in brief: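 Cell-free kinase activity assay with fluorescent substrate, product separated by electrophoretic mobility shift, read 1 h after dosing. Duplicate single point at 25 uM, then concentration-response up to 50 uM; loss of signal versus DMSO.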

[8] = test system: bovine Histamine 1 Receptor (H1), gene 281231; assay: NVS_GPCR_bH1: NovaScreen (NVS) G Protein-Coupled Receptor Assay for bovine Histamine 1 Receptor (H1) (AID 2283246)
Method in brief: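 Radioligand displacement on bovine cerebellar membranes, 1 h after dosing, filter-based scintillation read-out; loss of signal vs DMSO. Duplicate single-concentration screen at 25 uM, then concentration-response up to 50 uM for hits.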

[9] = molecular target: rat Glutamate Metabotropic Receptor 5 (MGluR5), Grm5 (gene 24418) (UniProt P31424); assay: NVS_GPCR_rmMGluR5: NovaScreen (NVS) G Protein-Coupled Receptor Assay for rat Glutamate Metabotropic Receptor 5 (MGluR5) (AID 2283307)
Method in brief: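 Rat whole-brain membrane preparation; filter-based radioligand binding read by scintillation counting, 1.5 h after dosing. Single-point screen at 25 uM in duplicate; hits over threshold (e.g. 30% inhibition) retested in concentration-response up to 50 uM; loss of signal vs DMSO.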

[10] = molecular target: rat Oxytocin Receptor (OXT), Oxtr (gene 25342) (UniProt P70536); assay: NVS_GPCR_rOXT: NovaScreen (NVS) G Protein-Coupled Receptor Assay for rat Oxytocin Receptor (OXT) (AID 2283330)
Method in brief: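 Radioligand displacement on rat uterine membranes, 1 h incubation, filter-based scintillation counting. Chemicals were screened in duplicate at 25 uM, and those passing threshold were retested in concentration-response up to 50 uM. Loss of binding was fitted versus DMSO.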

[11] = molecular target: Norway rat Vesicular Monoamine Transporter (VMAT2), neurotransmitter transporter, Slc18a2 (gene 25549) (UniProt Q01827); assay: NVS_TR_rVMAT2: NovaScreen (NVS) Transporter Assay for Norway rat Vesicular Monoamine Transporter (VMAT2), neurotransmitter transporter (AID 2283376);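 note: actives lower the bound radioligand signal below the DMSO level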
Method in brief: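 Tissue: rat forebrain extract. Format: competitive radioligand binding, cell-free. Timepoint: 1 h. Readout: filter radiodetection/scintillation. Screen: 25 uM in duplicate, then concentration series for actives. Baseline: DMSO.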

[12] = molecular target: Bile acid receptor (Homo sapiens) (UniProt Q96RI1); assay: OT_FXR_FXRSRC1_1440: Odyssey Thera (OT) 24-hour HEK293T Protein-Complementation Assay for Farnesoid X receptor/SRC-1 Co-activator (AID 2283384)
Sequence of Bile acid receptor (Homo sapiens) (Q96RI1 whole entry, looked up, the tested form may be a part): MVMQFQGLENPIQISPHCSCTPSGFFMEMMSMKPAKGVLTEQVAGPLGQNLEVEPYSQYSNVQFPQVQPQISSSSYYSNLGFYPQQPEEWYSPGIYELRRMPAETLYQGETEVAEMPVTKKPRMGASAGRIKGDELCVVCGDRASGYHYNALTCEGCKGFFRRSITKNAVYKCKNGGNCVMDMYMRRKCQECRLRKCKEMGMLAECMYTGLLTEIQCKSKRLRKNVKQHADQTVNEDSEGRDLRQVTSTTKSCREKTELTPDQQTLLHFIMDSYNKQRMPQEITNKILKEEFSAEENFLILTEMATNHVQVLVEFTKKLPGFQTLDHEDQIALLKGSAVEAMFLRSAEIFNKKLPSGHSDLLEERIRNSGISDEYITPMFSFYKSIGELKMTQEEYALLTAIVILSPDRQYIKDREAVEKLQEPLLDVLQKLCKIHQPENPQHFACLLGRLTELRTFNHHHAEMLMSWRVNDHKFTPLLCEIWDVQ
Method in brief: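 HEK293T cells, 24 h after chemical dosing. FXR–SRC-1 coactivator interaction read as fluorescence from protein-fragment complementation of a split reporter. Gain of signal fitted against DMSO baseline.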

[13] = read-out: Tumor necrosis factor receptor superfamily member 6 (Homo sapiens) (UniProt P25445); assay: LTEA_HepaRG_FAS: Life Technologies and Expression Analysis (LTEA) Assay for Fas cell surface death receptor (FAS) using HepaRG (AID 2283447; active = hit-call score of the fitted dose curve at least 0.9, where 1 is the maximum; inactive = score below 0.9); settings: mRNA level, 48 h; actives raise or lower the signal
Method in brief: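 FAS transcript level was measured by TaqMan qRT-PCR against three housekeeping genes after 48 h chemical exposure. Cells were HepaRG, 0.5% DMSO vehicle, with a top concentration of 100 uM and half-log dilutions over eight points, in duplicate.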

[14] = read-out: Fatty acid synthase (Homo sapiens) (UniProt P49327); assay: LTEA_HepaRG_FASN: Life Technologies and Expression Analysis (LTEA) Assay for Fatty Acid Synthase (FASN) using HepaRG (AID 2283448; active = hit-call score of the fitted dose curve at least 0.9, where 1 is the maximum; inactive = score below 0.9); settings: mRNA level, 48 h; actives raise or lower the signal
Method in brief: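 Differentiated HepaRG cells in serum-free induction medium exposed 48 h in duplicate to eight half-log concentrations, top 100 uM, 0.5% DMSO. FASN mRNA by qRT-PCR normalised to ACTB, GAPDH, POLR2A; bidirectional fit versus DMSO.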

[15] = read-out: Cyclin D2 (CCND2), CCND2 (gene 894); assay: LTEA_HepaRG_CCND2: Life Technologies and Expression Analysis (LTEA) Assay for Cyclin D2 (CCND2) using HepaRG (AID 2283449; active = hit-call score of the fitted dose curve at least 0.9, where 1 is the maximum; inactive = score below 0.9); settings: mRNA level, 48 h; actives raise or lower the signal
Method in brief: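 Read-out is CCND2 mRNA level measured by qRT-PCR in human HepaRG liver cells and normalised to three housekeeping genes. Chemicals were applied for 48 h at up to 100 uM, with gain or loss fitted relative to 0.5% DMSO.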

[16] = read-out: Cyclin Dependent Kinase Inhibitor 1A (CDKN1A), CDKN1A (gene 1026); assay: LTEA_HepaRG_CDKN1A: Life Technologies and Expression Analysis (LTEA) Assay for Cyclin Dependent Kinase Inhibitor 1A (CDKN1A) using HepaRG (AID 2283450; active = hit-call score of the fitted dose curve at least 0.9, where 1 is the maximum; inactive = score below 0.9); settings: mRNA level, 48 h; actives raise or lower the signal
Method in brief: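 Read-out is CDKN1A mRNA by TaqMan qRT-PCR, normalized to three housekeeping genes and fitted in both directions against the DMSO baseline. Human HepaRG cells were treated 48 h with test chemicals up to 100 uM in half-log steps, 0.5% DMSO.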

[17] = read-out: Cyclin D1 (CCND1), CCND1 (gene 595); assay: LTEA_HepaRG_CCND1: Life Technologies and Expression Analysis (LTEA) Assay for Cyclin D1 (CCND1) using HepaRG (AID 2283451; active = hit-call score of the fitted dose curve at least 0.9, where 1 is the maximum; inactive = score below 0.9); settings: mRNA level, 48 h; actives raise or lower the signal
Method in brief: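 HepaRG plated 48 h, medium switched to serum-free induction medium, chemicals added in duplicate (top 100 uM, half-log steps, 0.5% DMSO) for 48 h, cells lysed, RNA measured by TaqMan qRT-PCR.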

[18] = read-out: catalase (CAT), CAT (gene 847); assay: LTEA_HepaRG_CAT: Life Technologies and Expression Analysis (LTEA) Assay for catalase (CAT) using HepaRG (AID 2283452; active = hit-call score of the fitted dose curve at least 0.9, where 1 is the maximum; inactive = score below 0.9); settings: mRNA level, 48 h; actives raise or lower the signal
Method in brief: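 Expression of CAT was quantified by TaqMan qRT-PCR with ACTB/GAPDH/POLR2A normalization after 48 h chemical exposure of HepaRG. Eight-point half-log series, top 100 uM, in 0.5% DMSO; gain or loss fitted against vehicle.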

[19] = read-out: flavin-containing dimethylaniline monooxygenases 3 (FMO3), FMO3 (gene 2328); assay: LTEA_HepaRG_FMO3: Life Technologies and Expression Analysis (LTEA) Assay for flavin-containing dimethylaniline monooxygenases 3 (FMO3) using HepaRG (AID 2283453; active = hit-call score of the fitted dose curve at least 0.9, where 1 is the maximum; inactive = score below 0.9); settings: mRNA level, 48 h; actives raise or lower the signal
Method in brief: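 Differentiated HepaRG cells in serum-free induction medium, exposed 48 h in duplicate to 8 half-log concentrations up to 100 uM in 0.5% DMSO. FMO3 mRNA by qRT-PCR, normalized to ACTB, GAPDH, POLR2A; bidirectional fit vs DMSO.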

[20] = read-out: Cytochrome P450 (CYP1A1), CYP1A1 (gene 1543); assay: LTEA_HepaRG_CYP1A1: Life Technologies and Expression Analysis (LTEA) Assay for Cytochrome P450 (CYP1A1) using HepaRG (AID 2283454; active = hit-call score of the fitted dose curve at least 0.9, where 1 is the maximum; inactive = score below 0.9); settings: mRNA level, 48 h; actives raise or lower the signal
Method in brief: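 HepaRG, 48 h post-plating switched to serum-free induction medium; 8-pt conc-response (top 100 uM, half-log, 0.5% DMSO), duplicates, 48 h. Lysis in RLT, TaqMan qRT-PCR for CYP1A1; gain or loss vs DMSO.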

Measured: outcome

Sequence of Fatty acid synthase (Homo sapiens) (P49327 whole entry, looked up): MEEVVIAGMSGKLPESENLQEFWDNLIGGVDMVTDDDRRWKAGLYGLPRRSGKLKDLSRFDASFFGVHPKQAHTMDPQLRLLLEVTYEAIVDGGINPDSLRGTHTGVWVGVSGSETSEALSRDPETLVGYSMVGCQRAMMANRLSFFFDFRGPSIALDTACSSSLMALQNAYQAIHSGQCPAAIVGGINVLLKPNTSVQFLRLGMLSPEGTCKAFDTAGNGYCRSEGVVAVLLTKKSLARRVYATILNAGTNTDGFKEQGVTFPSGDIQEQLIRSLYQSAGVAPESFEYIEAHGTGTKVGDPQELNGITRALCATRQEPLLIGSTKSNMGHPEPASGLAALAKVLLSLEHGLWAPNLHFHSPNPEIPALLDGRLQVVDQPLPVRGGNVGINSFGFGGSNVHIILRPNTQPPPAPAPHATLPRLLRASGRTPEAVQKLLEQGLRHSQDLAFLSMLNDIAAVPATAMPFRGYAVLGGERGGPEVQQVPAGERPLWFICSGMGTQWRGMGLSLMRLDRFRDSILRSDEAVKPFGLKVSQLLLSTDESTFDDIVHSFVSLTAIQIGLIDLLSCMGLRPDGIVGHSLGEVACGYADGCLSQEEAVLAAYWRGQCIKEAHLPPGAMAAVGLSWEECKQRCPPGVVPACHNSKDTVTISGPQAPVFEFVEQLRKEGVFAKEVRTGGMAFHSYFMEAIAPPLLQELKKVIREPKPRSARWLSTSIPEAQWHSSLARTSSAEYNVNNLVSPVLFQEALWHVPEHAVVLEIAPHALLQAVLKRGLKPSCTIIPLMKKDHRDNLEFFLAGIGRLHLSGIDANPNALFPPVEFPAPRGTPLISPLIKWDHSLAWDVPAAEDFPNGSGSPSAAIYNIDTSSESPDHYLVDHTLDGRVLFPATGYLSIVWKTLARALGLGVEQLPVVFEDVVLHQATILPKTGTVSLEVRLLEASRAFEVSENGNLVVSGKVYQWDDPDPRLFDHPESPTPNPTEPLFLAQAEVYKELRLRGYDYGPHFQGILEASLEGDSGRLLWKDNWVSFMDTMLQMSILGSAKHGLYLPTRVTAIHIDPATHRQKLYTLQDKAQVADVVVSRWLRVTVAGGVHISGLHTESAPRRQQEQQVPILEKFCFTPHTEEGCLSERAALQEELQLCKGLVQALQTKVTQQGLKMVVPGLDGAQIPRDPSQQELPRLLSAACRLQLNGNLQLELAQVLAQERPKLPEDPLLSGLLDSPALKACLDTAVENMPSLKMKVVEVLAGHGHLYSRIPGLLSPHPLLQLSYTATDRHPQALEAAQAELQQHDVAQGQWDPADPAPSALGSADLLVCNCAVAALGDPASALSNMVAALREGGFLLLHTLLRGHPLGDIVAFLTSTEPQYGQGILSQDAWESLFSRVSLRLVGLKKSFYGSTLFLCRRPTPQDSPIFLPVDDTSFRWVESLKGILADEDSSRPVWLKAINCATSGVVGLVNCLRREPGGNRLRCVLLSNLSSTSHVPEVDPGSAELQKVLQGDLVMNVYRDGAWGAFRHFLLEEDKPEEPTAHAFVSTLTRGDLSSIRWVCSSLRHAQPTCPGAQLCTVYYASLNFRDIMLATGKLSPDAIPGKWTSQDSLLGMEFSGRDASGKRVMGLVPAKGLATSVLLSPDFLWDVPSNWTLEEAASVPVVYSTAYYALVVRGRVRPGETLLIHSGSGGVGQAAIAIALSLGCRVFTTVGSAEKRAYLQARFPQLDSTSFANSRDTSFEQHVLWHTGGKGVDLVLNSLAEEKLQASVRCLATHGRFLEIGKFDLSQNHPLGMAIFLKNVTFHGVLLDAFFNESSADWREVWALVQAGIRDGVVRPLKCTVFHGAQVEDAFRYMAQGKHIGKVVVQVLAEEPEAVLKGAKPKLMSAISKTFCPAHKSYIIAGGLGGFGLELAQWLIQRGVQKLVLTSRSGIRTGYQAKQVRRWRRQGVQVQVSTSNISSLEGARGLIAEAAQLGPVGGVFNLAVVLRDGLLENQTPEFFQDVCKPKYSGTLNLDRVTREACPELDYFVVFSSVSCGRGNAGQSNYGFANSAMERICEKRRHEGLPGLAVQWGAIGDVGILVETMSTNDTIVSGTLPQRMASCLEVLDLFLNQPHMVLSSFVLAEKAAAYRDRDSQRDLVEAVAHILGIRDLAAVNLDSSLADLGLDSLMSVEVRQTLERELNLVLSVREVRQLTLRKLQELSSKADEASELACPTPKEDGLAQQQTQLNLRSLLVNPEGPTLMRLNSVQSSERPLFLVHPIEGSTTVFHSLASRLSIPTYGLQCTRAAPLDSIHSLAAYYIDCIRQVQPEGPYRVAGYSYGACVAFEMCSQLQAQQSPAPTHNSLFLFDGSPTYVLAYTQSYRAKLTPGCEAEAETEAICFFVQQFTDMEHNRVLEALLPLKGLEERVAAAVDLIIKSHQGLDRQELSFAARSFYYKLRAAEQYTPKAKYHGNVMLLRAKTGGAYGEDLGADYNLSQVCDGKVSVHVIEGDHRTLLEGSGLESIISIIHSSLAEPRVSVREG

N#CCCCCC#N
inactive: all assays above

Source: PubChem BioAssay (EPA / NIEHS)
